# SMN2 splice enh: SMN2 splice variant enhancement; HEK293 SMN2-luciferase splicing reporter, luminescence, 30-36 h; Potency, µM (titrated, usually from 46.1 µM), for the others: at the top dose activity change, positive = activation, hits mostly activators; 210,000 tested, 2.8% active; also: % of control where 0% means no effect; nearly all actives have a fitted effect of over 55% in size
#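 HEK293 cells carry an SMN2 […]–luciferase reporter in which exon 7 inclusion puts luciferase in frame. Cells were plated 10-12 h before compound addition, then incubated 30-36 h at 37C. ONE-Glo luminescence was read; sodium butyrate at 4.5 mM final served as control.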
# ELG1 genotoxic: genotoxicity induction in ELG1-luciferase HEK293T cells; 330,000 tested, 1.3% active; HEK293T ELG1-luciferase reporter, luminescence, 16 h; Potency, µM (top dose mostly 46 µM), inactives show top-dose activity change, positive = activation, usual class: activators; also: % of control where 0% means no effect; nearly all actives have a fitted effect of over 60% in size
#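 Quantitative HTS format in 1536-well plates. HEK293T ELG1-luciferase reporter cells receive test compound and are incubated 16 hr at 37 °C, 5% CO2; ONE-Glo added, 30 min room temperature, then luminescence read.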
# KinaseGlo FLuc: blocks Kinase-Glo luciferase, a counter-screen artifact; Kinase-Glo luciferase, ATP luminescence, 8 min; 200,000 tested, 0.28% active; AID 1379; Q27757; Potency, µM (series often up to 38.3 µM), for inactives: at the highest dose activity change, negative = inhibition, hits mostly inhibitors; also: % is scaled to controls: 0 for no effect and ±100 for the full control effect; nearly all actives have a fitted effect of over 60% in size
#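 Substrate mix (final 50 mM imidazole pH 7.2, 50 mM KCl, 7 mM MgCl2, 10 uM ATP, 0.01% Tween 20, 0.05% BSA) plus pin-tool compound, then Kinase-Glo detection mix; 8 min ambient, luminescence read.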
# NPC1 prom act: activators of NPC1 promoter. 320,000 tested, 2.4% active. Potency, µM (titrated, usually from 9.22 µM), inactives show at the highest dose activation, actives largely listed as activators. AID 485313. Huh7 NPC1 promoter luciferase reporter, 24 h; also: % of control where 0% means no effect; nearly all actives have a fitted effect of over 60% in size
#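 In 1536-well qHTS, Huh7 cells harboring an NPC1 promoter–luciferase construct received compound for 24 h; activation was quantified by luminescence following luciferase reagent addition.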
# Rab9 promoter act: Rab9 promoter activation; Huh7 Rab9 promoter-luciferase reporter, luminescence, 24 h; Potency, µM (doses to about 9.22 µM), for the others: top-dose activation, negative = inhibition, actives largely listed as activators; 320,000 tested, 2.8% active; AID 485297; also: % of control where 0% means no effect; nearly all actives have a fitted effect of over 60% in size
#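 Huh7 reporter line, Rab9 promoter upstream of luciferase. Compound exposure 24 h at 37 °C in reduced-serum medium with 10% FBS. Read-out: luminescence.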
# FLuc modulator: firefly luciferase modulation, counter-screen for miR-21 project. P08659. purified FLuc, Km substrates, luminescence inhibition. Potency, µM (doses to about 57.5 µM), inactives show at the top dose activity change, negative = inhibition, actives largely listed as inhibitors. 360,000 tested, 6.9% active;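 also: plate controls were vehicle for no effect and reference inhibitor for full effect; nearly all actives have a fitted effect of over 55% in size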
# Target sequence (P08659 whole entry, looked up): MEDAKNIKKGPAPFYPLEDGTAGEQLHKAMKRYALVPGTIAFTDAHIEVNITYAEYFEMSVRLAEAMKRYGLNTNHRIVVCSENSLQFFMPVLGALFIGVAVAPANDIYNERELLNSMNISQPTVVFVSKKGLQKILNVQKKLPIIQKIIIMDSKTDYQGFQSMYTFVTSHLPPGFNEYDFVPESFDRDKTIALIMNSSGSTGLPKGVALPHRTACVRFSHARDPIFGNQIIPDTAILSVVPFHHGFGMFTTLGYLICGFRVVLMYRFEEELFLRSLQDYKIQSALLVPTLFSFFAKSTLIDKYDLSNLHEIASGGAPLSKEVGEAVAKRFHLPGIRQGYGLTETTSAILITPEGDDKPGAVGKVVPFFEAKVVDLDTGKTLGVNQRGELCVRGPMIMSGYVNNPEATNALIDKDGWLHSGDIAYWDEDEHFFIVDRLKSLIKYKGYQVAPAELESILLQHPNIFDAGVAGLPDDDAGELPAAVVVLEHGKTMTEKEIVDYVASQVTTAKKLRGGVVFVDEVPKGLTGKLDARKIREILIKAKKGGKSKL
#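 Purified P. pyralis luciferase, 10 nM final, with Km-level 10 uM D-luciferin and 10 uM ATP in 50 mM Tris acetate pH 7.5, 10 mM Mg acetate, 0.01% Tween-20, 0.05% BSA; 6-point qHTS titration about 60 µM downward; luminescence read.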
# Numbers without * were called inactive; ? = inconclusive; · = no result given; [ ] = remark or other dose. An excerpt weighted towards active compounds, which were near 7.5% of everything screened. Calls follow the shape of the dose curve; as a rule, active = well fitted curve in the direction sought with a large enough effect; inconclusive = small, poorly fitted or top-dose-only effect, or another doubt; inactive = no such curve, though single readings can be large; an effect the other way counts as inactive or inconclusive. Potency is read from the fitted curve at half-maximal effect.
SMILES,SMN2 splice enh,ELG1 genotoxic,KinaseGlo FLuc,NPC1 prom act,Rab9 promoter act,FLuc modulator
CC1=NN(c2ccccc2)C(=O)C1N=Nc1cccc(O)c1 (stereo not given),·,?,·,?,1.2%,8.49µM*
COc1ccc(-c2nsc(NC(=O)c3ccccc3Br)n2)cc1,12.8%,·,·,·,·,16.9µM*
C=CCSc1cc(C)nc2c(-c3ccccc3)cnn12,·,?,·,21.1%,3.55µM*,3.38µM*
COc1ccc2ccccc2c1/C=N/NC(=O)c1ccc(C)nc1,·,0.5%,·,1.7%,3.7%,21.3µM*
CCOC(=O)N1CCc2c(sc(NCc3ccc(OCC)cc3)c2C(=O)Nc2ccc(OC)cc2OC)C1,·,·,·,·,·,15.1µM*
CC1(C)Cc2nc3scc(NC(=O)c4ccccc4)c3cc2CO1,·,1.6%,·,-3.5%,0.2%,10.7µM*
Cc1cccc(C(=O)Nc2nc3c(s2)CCCC3)c1,·,·,·,·,·,1.35µM*
c1csc(C2=NNC(=NC3CCCCC3)SC2)c1,12.6µM*,?,-11.3%,1.26µM*,1µM*,4.78µM*
CN(Cc1ccccc1)c1ncnc2c1cnn2-c1ccccc1,5.62µM*,18.4µM*,-3.2%,2.51µM*,2.82µM*,6.01µM*
O=C(O)c1cc(N/N=C/c2c[nH]c3ccccc23)ccc1Cl,·,?,·,2µM*,1.58µM*,6.75µM*
COc1ccc(NC(=O)CS(=O)CC(=O)Nc2ccc(NC(C)=O)cc2)cc1 (stereo not given),·,4.8%,·,-1.6%,3.6%,3.1%
C=CCNc1nc(Cl)nc(Nc2cc(Cl)ccc2OC)n1,·,-2.2%,·,-1.8%,5.5%,-0.4%
Clc1ccc(-c2nnc(-c3ccco3)o2)cc1,?,?,-11.9%,3.55µM*,2.82µM*,12µM*
CCc1ccccc1NC(=O)CNC(=O)c1cc(C2CC2)nn1-c1ccccc1,·,-2.4%,·,6.0%,-9.6%,·
Cc1ccc(C(=O)O/N=C/c2ccc3c(c2)OCO3)cc1,1.8%,-0.1%,-3.5%,0.4%,9.5%,1.2µM*
CCOC(=O)Nc1sc2c(c1C(N)=O)CCC(C)C2 (stereo not given),·,13.4%,-0.6%,1.1%,9.3%,?
COc1ccc2nc(N3CCCC(C(=O)NCCc4ccc(OC)c(OC)c4)C3)sc2c1 (stereo not given),·,-9.7%,·,2.82µM*,2.82µM*,8.49µM*
COc1ccc(N=C2NN=C(c3ccc4c(c3)OCCO4)CS2)cc1,-11.5%,15.2%,4.8%,-0.4%,22.9%,?
NC(=O)c1ccsc1NC(=O)c1ccc([N+](=O)[O-])o1,·,13.8%,·,·,·,·
Cc1ccc(NC(=O)C2COc3ccccc3O2)nc1 (stereo not given),-5.8%,10µM*,-5.9%,24.1%,26.9%,13.5µM*
N#CCCN(C(=S)NC(=O)c1cccs1)c1ccccc1F,·,2.7%,·,-1.1%,-8.8%,3.0%
CC(C)c1ccc(/C=N/N2CCN(c3ccccn3)CC2)cc1,·,2.9%,·,?,?,?
C=CCn1c(=S)[nH]c2cc(-c3ccccc3)sc2c1=O,·,9.1%,·,24.7%,19.3%,1.9µM*
Cc1ccc(-c2cc(C(=O)NCc3ccccn3)c3ccccc3n2)cc1C,12.6µM*,-4.2%,-12.6%,18.8%,23.1%,1.51µM*
OCc1cnc(SCc2ccccc2)n1Cc1ccccc1,-1.6%,-0.7%,-0.6%,-0.1%,-1.0%,0.1%
SMILES,SMN2 splice enh,ELG1 genotoxic,KinaseGlo FLuc,NPC1 prom act,Rab9 promoter act,FLuc modulator
Cc1ccccc1C(=O)O/N=C(\N)c1cccc([N+](=O)[O-])c1,?,?,?,?,4.47µM*,0.601µM*
O=C(N/N=C/c1ccc([N+](=O)[O-])o1)c1cc(-c2ccc(-c3ccccc3)cc2)nc2ccccc12,2.51µM*,?,11.2µM*,?,?,0.151µM*
CCOC(=O)c1ccc(NC(=O)c2ccco2)cc1,·,?,·,3.55µM*,2.24µM*,10.7µM*
CN1CCN(c2ccc(NC(=O)C(C)(c3ccccc3)c3ccccc3)cc2)CC1,·,-3.0%,·,-5.2%,-0.3%,1.4%
O=C(Nc1ccc(Cc2ccncc2)cc1)c1ccco1,19.5%,16.5%,-2.5%,?,?,19µM*
COc1cc(NC(=O)c2ccc3c(c2)OCO3)c2ncccc2c1,-62.6%,5.7%,-3.4%,14.9%,10.0%,1.9µM*
CC1CCCN(C(=O)CCc2nnc(-c3ccc4c(c3)OCO4)o2)C1 (stereo not given),·,?,·,?,28.4%,?
CC(=O)c1ccc(N2CCN(S(=O)(=O)c3ccc4c(c3)CC(C)N4C(=O)C3CCC3)CC2)cc1 (stereo not given),·,·,·,·,·,5.7%
O=C(N/N=C/c1cc([N+](=O)[O-])ccc1O)c1cc(-c2ccccc2)nc2ccccc12,-71.7%,1.8%,0.4%,-15.1%,-15.5%,?
Cc1cc(NC(=O)c2cccc3ccccc23)cc(C)c1OCC(=O)N1CCOCC1,-13.2%,-8.8%,6.2%,-0.7%,-5.1%,?
O=C(O)C(=O)/C(=C\c1ccc([N+](=O)[O-])cc1)c1ccc2ccccc2n1,12.6µM*,19.6%,-0.2%,9.1%,?,?
Cc1ccc(O)c(C=Nc2cc(C)ccc2O)c1,16.7%,-0.1%,-1.2%,-0.4%,0.3%,-6.8%
COc1ccc(NC(=O)c2ccc(C)cc2)c[n+]1[O-],·,8.2%,·,14.9%,9.9%,?
O=C(/C=C\c1ccccc1)Nc1nccs1,3.98µM*,?,-17.6%,1.58µM*,0.891µM*,1.9µM*
Cc1ccc(-c2ccc(=O)[nH]n2)cc1,0.8%,5.1%,0.4%,0.4%,12.0%,-0.5%
Cc1ccc(Cc2nc3ccccc3[nH]2)cc1,·,-2.2%,·,-0.5%,-0.1%,-19.4%
CN(C)S(=O)(=O)Oc1ccc(C(=O)Nc2cccc(Cl)c2)cc1,12.6µM*,?,-1.0%,?,?,12µM*
COc1ccccc1-c1cnn2c(NC3CCCC3)cc(C)nc12,·,?,·,?,2.82µM*,1.9µM*
O=C(/C=C/c1cccc(Cl)c1)Nc1ccncc1,-0.9%,2.9%,-4.3%,0.6%,24.4%,16.9µM*
Cc1ccc(CCC(=O)Nc2ccccc2C(=O)O)o1,·,?,·,?,?,16.9µM*
NC(=S)n1[nH]c(-c2ccc([N+](=O)[O-])cc2)c(N=Nc2ccc(Cl)cc2)c1=O,-46.5%,-10.3%,2.6%,-40.5%,-52.9%,-12.5%
CC(=O)Oc1ccc(-c2ccc(C(=O)O)cc2)cc1,20.6%,5.4%,2.1%,-3.1%,-6.8%,?
CCc1ccc(/C=C2\SC(N3CCCC3)=NC2=O)cc1,-38.1%,3.2%,-1.8%,-0.5%,-5.3%,16.9µM*
COc1ccc(-n2ncc3c2ncn2nc(Cc4ccccc4)nc32)cc1,-10.4%,·,·,·,·,-12.1%
CCC(=O)c1ccc(OCC(=O)Nc2ccccc2N2CCCCC2)cc1,·,-2.4%,·,-30.4%,-18.4%,1.7%
Cc1ccnc(NS(=O)(=O)c2ccc(NC(=O)CC(C)c3ccccc3)cc2)n1 (stereo not given),·,-0.1%,·,0.4%,-8.2%,-2.0%

# Bioassay records from PubChem.
